# Experimental data: PubChem BioAssay AID2284158 (EPA ToxCast)
# Active and inactive are the calls of the source. Rule for the calls: active = hit-call score of the fitted dose curve at least 0.9, where 1 is the maximum; inconclusive = response in the unintended direction; inactive = score below 0.9.
# Biological target: D(1A) dopamine receptor (Homo sapiens) (UniProt P21728)
# Assay: ERF_FR_GPCR_hDRD1: Eurofins (ERF) G Protein-Coupled Receptor (GPCR) Radioligand Binding LeadHunter Assay for human Dopamine Receptor D1 Antagonism, conducted at France lab site
# Experimental: ERF_FR_GPCR_hDRD1 is a biochemical, single-readout assay that uses extracted gene-proteins in a cell-free assay. Measurements were taken 1 hour after chemical dosing in a 96-well plate. See D1 Human Dopamine GPCR Binding (Antagonist Radioligand) Assay, Cerep.ERF_FR_GPCR_hDRD1 is an assay component calculated from the ERF_FR_GPCR_hDRD1 assay. It is designed to measure radioligand binding using a type of binding reporter as detected by scintillation counting with radiometry technology.Data from the assay component ERF_FR_GPCR_hDRD1 was analyzed at the assay endpoint, ERF_FR_GPCR_hDRD1, in the positive analysis fitting direction relative to DMSO as the negative control and baseline of activity. Using a type of binding reporter, loss-of-signal activity can be used to understand changes in binding as they relate to gene DRD1. To generalize the intended target to other relatable targets, this assay endpoint is annotated to the gpcr intended target family, where the subfamily is dopamine.
# Human cells are incubated for 60 minutes at room temprature with [3H]SCH 23390 ligand (0.3 nM) and SCH 23390 as control inhibitor.Test Sample Requirements: Minimum for 1) Screen: 60 ul of 10 mM stock -OR- 1 mg (pre-weighed) for 10 uM final testing. 2) Dose Response: 90 ul of 10 mM stock -OR- 1 mg (pre-weighed) for a top concentration at 10 uM.
# Sequence of D(1A) dopamine receptor (Homo sapiens) (P21728 whole entry, looked up): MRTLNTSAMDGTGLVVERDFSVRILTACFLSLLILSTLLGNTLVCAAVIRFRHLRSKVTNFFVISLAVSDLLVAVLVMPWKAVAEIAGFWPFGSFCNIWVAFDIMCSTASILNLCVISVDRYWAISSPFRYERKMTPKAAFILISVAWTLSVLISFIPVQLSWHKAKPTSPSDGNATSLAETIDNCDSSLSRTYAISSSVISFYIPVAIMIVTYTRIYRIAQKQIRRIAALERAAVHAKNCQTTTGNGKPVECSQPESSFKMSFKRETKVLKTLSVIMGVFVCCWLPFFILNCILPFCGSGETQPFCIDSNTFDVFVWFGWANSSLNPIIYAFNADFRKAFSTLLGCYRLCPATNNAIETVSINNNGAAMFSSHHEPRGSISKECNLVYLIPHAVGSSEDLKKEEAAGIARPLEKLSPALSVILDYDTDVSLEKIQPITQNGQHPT
Structure (SMILES),outcome,AC50
COc1cc(CCC(=O)CC(=O)CCc2ccc(O)c(OC)c2)ccc1O,inactive,–
O=C(/C=C/c1ccc(O)cc1)CC(=O)/C=C/c1ccc(O)cc1,–,1070 nM (active)
COc1cc(/C=C/C(=O)CC(=O)/C=C/c2ccc(O)c(OC)c2)ccc1O,–,2040 nM (active)
